# Pf growth 96h: P. falciparum growth inhibition at 96 hour, primary screen for plastid delayed-death inhibitors; P. falciparum luciferase reporter growth, 96 h; Potency, µM (top dose mostly 28.7 µM), usual class: inhibitors; 6.9% of 320,000 active; AID 504834
#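 Erythrocytes infected with luciferase-expressing P. falciparum were dispensed at 2% hematocrit and 0.05% parasitemia (final), then incubated with compounds 96 hours at 37 C in 5% CO2. Luminescence after detection reagent addition reported growth.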
# Pf growth 48h: inhibits P. falciparum growth in the first generation, 48 h. 5.9% of 310,000 active. Potency, µM (top dose mostly 28.7 µM), most hits filed as inhibitors. P. falciparum luciferase growth in erythrocytes, 48 h
#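 Cell-based growth assay: transgenic P. falciparum expressing firefly luciferase, cultured in red cells within RPMI 1640 containing 0.5% w/v Albumax, 24 mM bicarbonate and gentamycin. A drop in luciferase activity indicates inhibition.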
# SARS PLpro yeast: inhibitors of SARS-CoV papain-like protease in yeast. Potency, µM (doses to about 32.9 µM), usual class: activators. 0.19% of 330,000 active. S. cerevisiae expressing SARS-CoV PLpro, growth rescue; calls by dose curve; note: nearly all actives have a fitted effect of over 55% in size
# AMA1-RON2 inh: inhibitors of Plasmodium falciparum AMA1-RON2 interaction | AlphaScreen AMA1-biotinylated RON2 peptide binding | Potency, µM (doses to about 58.2 µM), most hits filed as inhibitors | 0.2% of 360,000 active; note: nearly all actives have a fitted effect of over 45% in size
#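 AMA1 (3D7) with his tag at 25 nM final met compounds first, then biotinylated RON2 peptide at 25 nM; detection used donor plus acceptor beads, 10 µg/mL apiece, read by AlphaScreen after 30 min at room temperature.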
# CHX counter: counter-screen hit for Shiga toxin inhibitors, cycloheximide | cell reporter, cycloheximide protein synthesis inhibition counterscreen | max response, % | 12% of 300,000 active | AID 2314; in the data active = max response mostly above about 13%, no sharp cut-off; inactive = mostly below about 14%; note: read at 38.3 µM for the half of the compounds with a filed dose
# Shiga toxin inh: inhibitors of Shiga toxin in Vero cells. Vero cells, Shiga toxin protein synthesis inhibition reporter. inhibition, % at 38.7 µM. 9.2% of 290,000 active; in the data active = inhibition mostly above about 28%, no sharp cut-off; inactive = mostly below about 43%
# Numbers stand for hits; - = inactive; ? = inconclusive; . = no result given; [ ] = another dose, or the depositor's remark. A selection: hits, their analogues and other compounds. The true share with any hit is near 19%. Unless noted, calls come from the whole dose curve; as a rule, active = well fitted curve in the direction sought with a large enough effect; inconclusive = small, poorly fitted or top-dose-only effect, or another doubt; inactive = no such curve, though single readings can be large; an effect the other way counts as inactive or inconclusive.
SMILES,Pf growth 96h,Pf growth 48h,SARS PLpro yeast,AMA1-RON2 inh,CHX counter,Shiga toxin inh
O=C(O)CCCC(=O)N1N=C(c2ccccc2)CC1c1cccs1 (configuration not stated),-,-,-,-,-,-
c1ccc(CCc2nc(-c3ccccn3)no2)cc1,.,-,-,-,30.8,125.0
CC(=O)c1cccc(NC(=O)/C=C/c2ccc([N+](=O)[O-])s2)c1,?,-,-,-,33,96
Cc1ccc(C2CC(c3ccc(Br)cc3)=NN2C(=O)CSC2=NN3CCCC(=O)N=C3S2)cc1 (configuration not stated),-,11.7µM,-,-,-,-
Cc1c(S(=O)(=O)Nc2ccc(Oc3ccccc3)cc2)c(=O)n(C)c(=O)n1C,-,-,-,-,-,-
O=C(NC1CCCCC1)C1COc2ccccc2O1 (configuration not stated),-,-,-,-,.,.
O=[N+]([O-])c1cc(-c2nnc(-c3ccccc3)o2)ccc1Oc1ccc(Cl)cc1,-,-,-,-,32.3,60.7
C[C@@H]1CN([C@@H](C)CO)C(=O)CCCn2nncc2CO[C@@H]1CN(C)S(=O)(=O)c1ccc(Oc2ccccc2)nc1,.,.,.,-,.,.
CC1(C)Cc2nc3sc4c(=O)n(Cc5ccccc5)cnc4c3cc2CS1,-,-,-,-,-,-
CC(=O)c1ccc(NC(=O)C2=CC(c3ccco3)=NS(=O)(=O)N2C)cc1,-,-,-,-,14.7,-
Cc1cccc(OCC(=O)NNC(=O)c2ccc3nc[nH]c3c2)c1,-,-,-,-,.,.
O=C(NC1CCCC1)C1CCC(CNS(=O)(=O)c2ccccc2)CC1 (configuration not stated),-,-,-,-,-,-
COc1cccc(-n2c(C)nc3ccccc3c2=O)c1,.,-,-,-,-,-
O=C(Nc1cc(S(=O)(=O)N2CCOCC2)ccc1N1CCCC1)c1ccc(Cl)cc1,?,15µM,-,-,.,.
O=C(N/C(=C\c1ccc(Br)cc1)C(=O)N1CCOCC1)c1ccc([N+](=O)[O-])cc1,-,-,-,-,-,-
CC(Sc1nnc(CNc2cccc3ccccc23)n1-c1ccccc1)C(=O)N/N=C/c1ccco1 (configuration not stated),?,-,-,-,-,-
O=C(Cn1cnc2c(oc3ccccc32)c1=O)NCc1ccccc1,-,-,-,-,-,-
Cc1c(CN(C)C(=O)/C=C/c2ccc([N+](=O)[O-])cc2)cnn1C,-,-,-,-,-,-
COc1ccc(/C=C/C(=O)OCC(=O)Nc2cc(S(=O)(=O)N(C)C)ccc2Cl)cc1,-,-,-,-,12.8,58.4
O=C1NC(=S)N(c2cccc(Cl)c2)C12CCCCC2,-,-,?,-,-,-
O=C(Nc1ccc(Cl)cc1)N1CCC(CO)(Cc2ccccc2)CC1,2.6µM,-,-,-,-,-
CC(C)CN1C(=O)NC2(CCCc3ccccc32)C1=O (configuration not stated),?,-,-,-,-,-
CC(O)CNCCCOc1ccc(Cl)cc1C(C)(C)C (configuration not stated),-[5.75 µM],?,-,-,-,-
CC(C)Oc1ccccc1/C=N/Nc1ccccc1[N+](=O)[O-],8.28µM,?,-,7.08µM,64.6,86.8
CC(C)(C)OC(=O)C[C@@H]1C/C=C\C[C@@H](CC(=O)N(CCO)Cc2ccccc2)C(=O)N2CCC[C@@H]2COC1=O,.,.,-,-,.,.
SMILES,Pf growth 96h,Pf growth 48h,SARS PLpro yeast,AMA1-RON2 inh,CHX counter,Shiga toxin inh
O=C(Nc1ccccc1)NC1CCN(Cc2c(F)cccc2Cl)CC1,-,-,-,-,-,-
CN(C)c1ccc(N=Cc2nc(-c3ccccc3)oc2OC(=O)c2ccccc2)cc1,-,-,-,-,34,34
O=C(COC(=O)c1ccco1)c1ccccc1,-,-,-,-,47.8,111.5
O=C(NC1CCCCC1)c1nc(-c2c(F)cccc2F)oc1-c1ccccc1,.,.,.,-,.,.
O=C(Nc1cscc1S(=O)(=O)c1ccccc1)c1ccccc1Cl,-,-,-,-,-,-
O=C(Cc1nnc(NC(=O)Nc2ccccc2F)s1)NCc1ccccc1,-,-,-,-,-,-
Cc1cc(OCC(=O)Nc2ccncc2)ccc1Cl,?,-,-,-,-,-
Cc1cccc(-c2nsc(SCC(=O)Nc3ccc4c(c3)OCO4)n2)c1,-,?,-,-,27,36
O=C(Nc1ccc(CN2CCOCC2)cc1)c1ccc(N2CCCC2)c([N+](=O)[O-])c1,-,?,-,-,-,-
C1CNCCNCCCNCCNC1,-,-,-,.,-,-
COc1ccc(S(=O)(=O)N2CCOC2CNC(=O)C(=O)NCCc2c[nH]c3ccccc23)cc1C (configuration not stated),9.3µM,?,-,-,-,-
CCCOc1ccc2[nH]cc(C(=O)O)c(=O)c2c1,14.7µM,-,-,-,-,-
O=C(COC(=O)C1CCCO1)Nc1cccc(C(F)(F)F)c1 (configuration not stated),7.38µM,-,-,-,-,-
CCc1cc2c(=O)c(-c3ccc4c(c3)OCO4)coc2c(CN(C)C)c1O,13µM,9.3µM,-,-,-,-
CCN(CC)CCN1C(=O)C(O)=C(C(=O)c2cccs2)C1c1ccccn1 (configuration not stated),-,.,-,-,20,-
Cc1nc(CC(=O)c2ccc(O)c(C)c2O)cs1,-,-,-,-,9.7,47
Cc1c(C(=O)N2CCN(c3ccccn3)CC2)oc2ccccc12,.,8.3µM,-,-,20,67
COc1ccc(N/C=C2\CCc3ccccc3C2=O)cc1,-,-,-,-,-,-
CCOC(=O)c1cn(CC)c2cc(N3CCCCC3)c(F)cc2c1=O,.,.,.,-,.,.
CCOC(=O)N1CCN(C(=O)CSc2nc3ccccc3c(=O)n2-c2ccccc2)CC1,?,?,-,-,-,-
Nc1nnc(COc2ccc(Br)cc2Br)s1,-,-,-,-,21.1,91.7
CCCN1CCc2c(sc3nc(SCC)n(-c4ccccc4)c(=O)c23)C1,0.26µM,1.3µM,-,-,-,-
Cc1cccc(C(=O)NNC(=O)Nc2ccccc2)c1,-,-,-,-,-,-

# Bioassay records: PubChem, National Center for Advancing Translational Sciences (NCATS)
